Rows were chosen to be rich in hits. Some 4.5% of all compounds tested hit in one or more screens of this group.
DAX1 inh-1 = DAX1 (NR0B1) inhibitors on StAR promoter, primary screen, cell-based, luminescence, SF-1 (NR5A1), full-length DAX-1; HEK293T StAR-luciferase reporter, SF-1/DAX-1 repression relief; inhibition, % at 6.8 µM; actives 1.1% (n = 370,000); AID 652010, 2013;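 active = inhibition above the mean over all tested compounds plus 3 SD, cut at about 3.6% in these data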;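 note: higher inhibition means more luminescence from relief of DAX-1 repression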
DAX1 inh-2 = DAX1 (NR0B1) inhibitors, primary screen, cell-based, HEK293, Gal4-DAX1, luciferase luminescence; inhibition, % at 6.75 µM; Nuclear receptor subfamily 0 group B member 1 (Homo sapiens), P51843; AID 504766, 2011; actives 0.99% (n = 340,000); HEK293 Gal4-DAX1 luciferase reporter;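 active = inhibition above the mean over all tested compounds plus 3 SD, cut at about 4.2% in these data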;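 note: inhibition shows as a rise in luminescence from relieved DAX1 repression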
hgDAF-12 ag = H. glycines DAF-12 receptor agonists, primary screen, cell-based, luminescence, HEK293, GAL4 fusion, UAS-luciferase | HEK293 GAL4-hgDAF12 UAS-luciferase reporter, agonist luminescence; normalized to butyrate control | activation, % at 6.8 µM | AID 687014, 2013 | actives 1.8% (n = 370,000);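 active = activation above a cutoff set at the mean of all screened compounds plus 3 SD, cut at about 10% in these data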
hcDAF-12 act = H. contortus DAF-12 nuclear receptor activators, primary screen, cell-based, luminescence, HEK293, lit1-tk-luc reporter; HEK293 hcDAF-12 lit1-tk-luc reporter; 0% DMSO, 100% Δ7-dafachronic acid; activation, % at 6.8 µM; actives 1.4% (n = 370,000);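 active = activation above the mean of all tested compounds plus 3 SD, cut at about 5.5% in these data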
ssDAF12 agonist = S. stercoralis DAF-12 nuclear receptor activators, primary screen, cell-based, luminescence, HEK293, GRIP1 co-expression, lit1-tk-luc. HEK293 ssDAF-12/GRIP1 lit1-tk-luc reporter; % of 3 µM dafachronic acid response. Nuclear hormone receptor DAF-12 (Strongyloides stercoralis). activation, % at 6.8 µM. actives 1% (n = 370,000);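 active = activation above the mean over all tested compounds plus 3 SD, cut at about 0.9% in these data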
GAA850 FXN act = FXN promoter activators, primary screen, cell-based, luciferase luminescence, HEK293 lucGAA850 | HEK293 lucGAA850 FXN promoter luciferase reporter, 24 h; percent of 10 µM SAHA response | activation, % at 6 µM | actives 0.56% (n = 360,000);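 active = activation above the average of all compounds screened plus 3 SD, cutoff fixed separately per campaign, cut at about 7.5% in these data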
DAX1 conf = DAX1 (NR0B1) inhibitors relieving SF-1 repression, confirmation, cell-based, luminescence, HEK293T, full-length DAX-1, SF-1 activated StAR promoter | inhibition, % at 6.8 µM | shares compounds with DAX1 inh-1 | AID 652134, 2013 | HEK293T StAR-promoter luciferase reporter, SF-1/DAX-1 repression | actives 87% (n = 2,400);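 active = inhibition above the average of every tested compound plus 3 SD, cut at about 3.8% in these data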
SF1 mutant ctr = StAR reporter signal changes without DAX1, counter-screen for DAX1 inhibitor project, cell-based, luminescence, AF-2 mutant SF-1, transactivation | shares compounds with DAX1 inh-1 | HEK293 StAR-luciferase, SF-1 AF2 mutant | inhibition, % at 6.8 µM | actives 78% (n = 2,400) | AID 652136, 2013;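 active = inhibition above the mean of all tested compounds plus 3 SD, cut at about 3% in these data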
LXR ag = LXR agonists, Gal4 luciferase reporter, confirmation, counter-screen for hcDAF-12 agonist project, cell-based, luminescence, HEK293, H. contortus campaign; AID 743027, 2013; 3,400 tested, under 10 active; shares compounds with hcDAF-12 act; HEK293 Gal4-LXR tk-luc reporter, 24 h; normalized: DMSO 0%, positive control 100%; activation, % at 6.8 µM;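 active = mean percent activation of the reporter above a cutoff set as the average over tested compounds plus their standard deviation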
Target sequence (P55055 whole entry, looked up, the tested form may be a part): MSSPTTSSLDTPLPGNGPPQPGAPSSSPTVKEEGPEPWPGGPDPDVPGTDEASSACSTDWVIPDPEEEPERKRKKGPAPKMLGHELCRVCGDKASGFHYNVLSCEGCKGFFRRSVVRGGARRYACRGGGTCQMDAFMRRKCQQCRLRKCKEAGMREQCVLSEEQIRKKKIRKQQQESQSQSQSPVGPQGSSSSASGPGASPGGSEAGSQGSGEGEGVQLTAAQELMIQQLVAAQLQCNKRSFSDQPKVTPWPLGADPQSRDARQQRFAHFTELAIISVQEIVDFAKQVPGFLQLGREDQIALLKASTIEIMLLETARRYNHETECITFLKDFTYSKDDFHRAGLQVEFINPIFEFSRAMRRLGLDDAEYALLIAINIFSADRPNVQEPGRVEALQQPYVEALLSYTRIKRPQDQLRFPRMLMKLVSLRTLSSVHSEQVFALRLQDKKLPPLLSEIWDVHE
hcDAF12 conf = H. contortus DAF-12 receptor agonists, confirmation, cell-based, luminescence, HEK293, lit1-tk-luc, triplicate; shares compounds with hcDAF-12 act; HEK293 hcDAF-12 lit1-tk-luc reporter; % of Δ7-dafachronic acid response; activation, % at 6.8 µM; actives 61% (n = 3,400);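 active = mean activation across triplicate tests above the threshold derived from the earlier primary screen, cut at about 5.5% in these data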
hgDAF12 conf = H. glycines DAF-12 receptor agonists, confirmation, cell-based, luminescence, HEK293, GAL4-LBD fusion | shares compounds with hgDAF-12 ag | HEK293 GAL4-hgDAF12 luciferase reporter, agonist mode; percent of butyrate response | activation, % at 6.8 µM | actives 80% (n = 3,300) | AID 743050, 2013;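 active = mean activation over triplicate wells above the hit cutoff derived from the earlier primary screen, cut at about 11% in these data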
LXR ag 2 = LXR agonists, Gal4 luciferase reporter, confirmation, counter-screen for hgDAF-12 agonist project, cell-based, luminescence, HEK293, H. glycines campaign; shares compounds with hgDAF-12 ag; 24 h; AID 743051, 2013; 3,300 tested, under 10 active; activation, % at 6.8 µM;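 active = mean activation of the triplicate above a set limit carried over from the primary screen, none filed active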
Of the large screens only hits and unclear results are named; the others gave an inactive call (follow-up assays come after a bar, where shown).

O=C(O)c1cccc(N/N=C/c2cccs2)c1	DAX1 inh-1 7.2, hgDAF-12 ag 17, hcDAF-12 act 13, ssDAF12 agonist 1.5 | DAX1 conf 14 | SF1 mutant ctr 6.3 | LXR ag inactive | hcDAF12 conf 17
CCn1c(C)nc2cc(-c3nc4n(n3)Cc3ccccc3-4)ccc21	none (no result: DAX1 inh-1, hgDAF-12 ag, hcDAF-12 act, ssDAF12 agonist)
Cc1ccc2c(CN(C)Cc3ccccc3)cc(=O)oc2c1	DAX1 inh-1 6.8, hgDAF-12 ag 13.5 (no result: DAX1 inh-2, GAA850 FXN act) | DAX1 conf 6.0 | SF1 mutant ctr inactive | hgDAF12 conf 10.7 | LXR ag 2 inactive
Cc1ccc2c(c1)N(CC(=O)NCCCN1CCOCC1)C(=O)C(C(C)C)O2 (stereo not given)	none
COc1ccc(/C=N/NC(=O)CN(C)C(=O)OCc2ccccc2)cc1OC	none
CCOC(=O)C1C(c2ccccc2)C(C(=O)OCC)C1c1ccccc1 (stereo not given)	none
O=C(CC1SC(N2CCCC2)=NC1=O)Nc1ccc(C(=O)Nc2ncccc2O)cc1 (stereo not given)	DAX1 inh-1 25, hgDAF-12 ag 38 | DAX1 conf 40 | SF1 mutant ctr 22 | hgDAF12 conf 43 | LXR ag 2 inactive
COc1ccc(OC)c(NC(=O)/C=C/c2ccccc2[N+](=O)[O-])c1	none
COc1cc(OC)c2c(O)c3c(=O)cc(C)oc3c(-c3c(OC)cc4cc5c(c(O)c4c3O)C(=O)CC(C)(O)O5)c2c1 (stereo not given)	none (no result: DAX1 inh-2, GAA850 FXN act)
O=C(Nc1ccc2oc(-c3ccccc3F)nc2c1)c1ncn[nH]1	DAX1 inh-1 5.0, hgDAF-12 ag 19, hcDAF-12 act 6.4 | DAX1 conf 9.3 | SF1 mutant ctr 5.3 | hgDAF12 conf 19 | LXR ag 2 inactive
COc1ccc2nc(Nc3ccccc3)sc2c1	DAX1 inh-1 7.3, hgDAF-12 ag 26.1 | DAX1 conf 11.6 | SF1 mutant ctr 9.5 | hgDAF12 conf 13.9 | LXR ag 2 inactive
Cc1ccc(/C=N/Nc2ccc3ccccc3n2)o1	DAX1 inh-1 10.6, hgDAF-12 ag 22.3, hcDAF-12 act 8.8, ssDAF12 agonist 1.1 | DAX1 conf 5.8 | SF1 mutant ctr inactive | LXR ag inactive | hcDAF12 conf 10.3 | hgDAF12 conf 11.2 | LXR ag 2 inactive
C1=C(c2cn(-c3nc4ccccc4s3)nn2)CCCC1	DAX1 inh-1 11.5, hgDAF-12 ag 20.4, hcDAF-12 act 11.9 (no result: DAX1 inh-2, GAA850 FXN act) | DAX1 conf 12.0 | SF1 mutant ctr 5.8 | LXR ag inactive | hcDAF12 conf 8.5 | hgDAF12 conf 20.1 | LXR ag 2 inactive
COc1ccc2cc(-c3cc(C(=O)O)c4ccccc4n3)ccc2c1	DAX1 inh-1 5.2, hgDAF-12 ag 13, hcDAF-12 act 8.8, ssDAF12 agonist 3.0 | DAX1 conf 11 | SF1 mutant ctr 3.2 | LXR ag inactive | hcDAF12 conf inactive
Cc1ccc(Nc2nc3ccccc3s2)cc1	DAX1 inh-1 4.7, hgDAF-12 ag 26.4, hcDAF-12 act 9.7, ssDAF12 agonist 2.4 | DAX1 conf 14.7 | SF1 mutant ctr 7.3 | LXR ag inactive | hcDAF12 conf 7.9 | hgDAF12 conf 23.9 | LXR ag 2 inactive
O=C(NCC[C@@H]1CC[C@@H](NC(=O)c2cnccn2)[C@@H](CO)O1)c1ccc2c(c1)OCO2	none (no result: DAX1 inh-2, GAA850 FXN act)
Cc1ccc(NC(=O)N2CCCC2)cc1Cl	none
CCN(Cc1ccccc1)c1ccc(/C=C(\C#N)c2ccccn2)cc1	DAX1 inh-1 5.1, hgDAF-12 ag 27.0, hcDAF-12 act 9.3, ssDAF12 agonist 2.1 | DAX1 conf 3.7 | SF1 mutant ctr 5.7 | LXR ag inactive | hcDAF12 conf inactive | hgDAF12 conf 12.7 | LXR ag 2 inactive
Cn1c(O)c(N=NC(=O)CNC(=O)c2ccccc2)c2ccccc21	none
CC(C)=CCn1c2ccc(NC(=O)NCc3ccc(F)cc3)cc2c(=O)n1C	none (no result: DAX1 inh-2)
O=C(Nc1cccc(Cl)c1)Nc1ccccc1C(=O)O	DAX1 inh-1 4.7, hgDAF-12 ag 14.2 | DAX1 conf 11.1 | SF1 mutant ctr 7.6 | hgDAF12 conf 15.0 | LXR ag 2 inactive
Clc1ccc(OCc2nc3ccccc3[nH]2)cc1	DAX1 inh-1 4.7, hgDAF-12 ag 23 | DAX1 conf 9.8 | SF1 mutant ctr 9.3 | hgDAF12 conf inactive | LXR ag 2 inactive
Cc1ccc(-n2c(Cc3cccs3)nnc2SCc2ccc([N+](=O)[O-])cc2)cc1	none (no result: DAX1 inh-2, GAA850 FXN act)
CC(C)C(=O)Nc1ccc(NC(=O)c2ccc([N+](=O)[O-])cc2Cl)cc1	none
